# Source: PubChem BioAssay
# For part of these data: Potency and affinity values are given separately. Active and inactive are the calls of the source.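 The calls were made as follows, unless noted: active = hit in primary screen, with calcium signal over 5 SD above buffer well mean in both duplicates; inactive = the rest.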
# How the values were obtained:
# [1] = test system: TRPC4 beta (transient receptor potential cation channel C4), mouse; assay: activators of mouse TRPC4 channel, confirmation, cell-based, Fluo4 calcium, HEK293 TRPC4beta/mu-opioid, duplicates, 10 µM (AID 2426;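 active = fluorescence ratio normalized to control raised more than 50% in primary screen plus both repeat runs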;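 as to activation: percent rise of integrated ratio over buffer wells lacking compound which define 0%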); settings: Fluo4 calcium fluorescence, at 10 µM; hits give high values
# [2] = test system: transient receptor potential cation channel C4 beta (TRPC4), mouse; assay: activators of mouse TRPC4 channel, confirmation, cell-based, second round, Fluo4, HEK293 TRPC4beta/mu-opioid, 1 µM (AID 2461;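 active = primary screen active and over 50% activation in each of two duplicate runs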); settings: Fluo4 calcium fluorescence, at 1 µM; hits give high values
# [3] = test system: TRPC4 (transient receptor potential cation channel C4 beta), mouse; assay: positive allosteric modulators of mouse TRPC4, confirmation, cell-based, second round, Fluo-4, HEK293 TRPC4beta/mu-opioid, 1 µM (AID 2554;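 active = primary screen hit whose fluorescence ratio, in both repeats, exceeds the weak agonist control mean by 3 SD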); settings: DAMGO EC20, Fluo-4 calcium flux, at 1 µM; hits give high values
# [4] = test system: TRPC4 beta (transient receptor potential cation channel C4), mouse; assay: positive allosteric modulators of mouse TRPC4, confirmation, cell-based, Fluo-4, HEK293 TRPC4beta/mu-opioid (AID 2555;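 active = primary screen hit whose calcium fluorescence ratio, in both repeats, exceeds the weak agonist control mean by 3 SD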); settings: DAMGO EC20, Fluo-4 calcium flux, at 10 µM; hits give high values
# [5] = target: Short transient receptor potential channel 4 (Mus musculus) (UniProt Q9QUQ5); assay: inhibitors of mouse TRPC4 channel, confirmation, cell-based, Fluo4, HEK293 TRPC4beta/mu-opioid (AID 2636;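 active = calcium signal cut by more than 3 SD below the full-agonist control yet still positive, in both repeats and the earlier primary screen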); settings: DAMGO, Fluo4 calcium flux, at 10 µM; hits give high values
# [6] = target: Short transient receptor potential channel 4 (Mus musculus) (UniProt Q9QUQ5); assay: inhibitors of mouse TRPC4 channel, confirmation, cell-based, second round, Fluo4, HEK293 TRPC4beta/mu-opioid, 1 µM (AID 2637;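 active = calcium signal ratio cut to more than 3 SD under the fully stimulated control mean yet still positive, in both repeats and the primary screen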); settings: Fluo4 calcium flux, DAMGO, at 1 µM; hits give high values
# [7] = target: Short transient receptor potential channel 4 (Mus musculus) (UniProt Q9QUQ5); assay: mouse TRPC4 channel activators, dose response, cell-based, HEK293 TRPC4/mu-opioid, Fluo-4 calcium (AID 434937;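 active = primary screen activator hit with a dose response curve and TRPC4 channel activation at any tested dose; inactive = no activation, no dose response, or not a primary hit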)
# [8] = target: Short transient receptor potential channel 4 (Mus musculus) (UniProt Q9QUQ5); assay: mouse TRPC4 channel inhibitors, dose response, cell-based, HEK293 TRPC4/mu-opioid, Fluo-4 calcium (AID 434942;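 active = primary screen inhibitor hit that blocks the TRPC4 channel at some tested dose, yielding a dose curve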)
# [9] = target: Short transient receptor potential channel 6 (Mus musculus) (UniProt Q61143); assay: inhibition of mouse TRPC6 channel, confirmation, selectivity assay for TRPC4 inhibitor project, cell-based, HEK293, membrane potential dye, duplicate (AID 434948;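 active = active in primary screen and both duplicates, each dropping signal beyond three positive-control SD with fluorescence still positive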); settings: HEK293 TRPC6, membrane potential dye fluorescence, at 10 µM, stimulated with maximal-effect acetylcholine; hits give high values
# [10] = target: Short transient receptor potential channel 6 (Mus musculus) (UniProt Q61143); assay: activation of mouse TRPC6 channel, confirmation, selectivity assay for TRPC4 activator project, cell-based, HEK293, membrane potential dye, duplicate (AID 434950;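 active = membrane potential signal rise above negative control mean plus 3 SD in both duplicates, also active in the earlier TRPC4 screen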); settings: HEK293 TRPC6, membrane potential fluorescence, at 10 µM; hits give high values
# [11] = target: Short transient receptor potential channel 6 (Mus musculus) (UniProt Q61143); assay: TRPC6 potentiation by TRPC4 potentiator hits, confirmation, selectivity assay for TRPC4 potentiator project, HEK293 cells, membrane potential dye, duplicate (AID 434952;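 active = compound raising the membrane signal above positive-control mean plus 3 SD in both repeats, and a primary screen hit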); settings: HEK293 TRPC6, membrane potential dye fluorescence, at 10 µM, maximal acetylcholine added after compound; hits give high values
# [12] = target: Short transient receptor potential channel 4 (Mus musculus) (UniProt Q9QUQ5); assay: calcium flux activators in TRPC4/5HT1a cells, counter-screen for TRPC4 activator project, cell-based, second counter screen, HEK293 TRPC4/5HT1a, Fluo-4 (AID 434977;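 active = calcium signal rise above buffer-control mean plus 5 SD in both duplicates, and also a hit in the primary screen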;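 as to activation: plate controls were assay buffer for no effect and maximal serotonin response for full effect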); settings: Fluo-4 calcium flux, at 10 µM; hits give high values
# [13] = calcium flux inhibitors in TRPC4/5HT1a cells, confirmation, counter-screen for TRPC4 inhibitor project, cell-based, second counter screen, HEK293 TRPC4/5HT1a, Fluo-4 (AID 434978;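 active = primary screen active whose calcium signal fell more than 3 SD beyond the full-serotonin control mean in both duplicate plates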;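 also: serotonin given first at submaximal then at maximal dose after compound preincubation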); settings: Fluo-4 calcium flux, at 10 µM, serotonin added to trigger calcium flux; hits give high values
# [14] = test system: TRPC4 (mouse), co-expressed with 5HT1a in HEK293; assay: calcium flux potentiators in TRPC4/5HT1a cells, confirmation, counter-screen for TRPC4 potentiator project, cell-based, second counter screen, HEK293 TRPC4/5HT1a, Fluo-4 (AID 434979;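 active = signal rise over 3 SD above mean of control wells given weak agonist, in both repeats and first screen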); settings: Fluo-4 calcium flux, at 10 µM, serotonin added at its EC20 dose; hits give high values
# [15] = calcium flux activation in mu-opioid HEK293 cells, confirmation, counter-screen for TRPC4 activator project, cell-based, HEK293 mu-opioid receptor line (AID 449723); settings: Fluo-4 calcium fluorescence, at 10 µM; hits give high values;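 also: counter screen cells carry the mu-opioid receptor alone and lack TRPC4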
# [16] = calcium flux enhancement in mu-opioid HEK293 cells, confirmation, counter-screen for TRPC4 allosteric potentiator project, cell-based, HEK293 mu-opioid receptor line (AID 449724;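 active = calcium signal rise more than 3 SD above the low-dose agonist control mean, in both duplicate plates and the primary screen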); settings: Fluo-4 calcium flux, at 10 µM, compound added before EC20 DAMGO stimulus; hits give high values
# [17] = target: Short transient receptor potential channel 4 (Mus musculus) (UniProt Q9QUQ5); assay: TRPC4 positive allosteric modulators, dose response, cell-based, HEK293 TRPC4/mu-opioid, Fluo-4 calcium, EC20 DAMGO (AID 434941;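 active = earlier screen potentiator hit that boosts the TRPC4 ion channel at some dose, with a dose response; inactive = no potentiation, no dose response, or not a prior hit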;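 also: calcium entry triggered by an EC20 dose of DAMGO at the co-expressed mu-opioid receptor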)
# Chain of Short transient receptor potential channel 4 (Mus musculus) (Q9QUQ5 whole entry, looked up): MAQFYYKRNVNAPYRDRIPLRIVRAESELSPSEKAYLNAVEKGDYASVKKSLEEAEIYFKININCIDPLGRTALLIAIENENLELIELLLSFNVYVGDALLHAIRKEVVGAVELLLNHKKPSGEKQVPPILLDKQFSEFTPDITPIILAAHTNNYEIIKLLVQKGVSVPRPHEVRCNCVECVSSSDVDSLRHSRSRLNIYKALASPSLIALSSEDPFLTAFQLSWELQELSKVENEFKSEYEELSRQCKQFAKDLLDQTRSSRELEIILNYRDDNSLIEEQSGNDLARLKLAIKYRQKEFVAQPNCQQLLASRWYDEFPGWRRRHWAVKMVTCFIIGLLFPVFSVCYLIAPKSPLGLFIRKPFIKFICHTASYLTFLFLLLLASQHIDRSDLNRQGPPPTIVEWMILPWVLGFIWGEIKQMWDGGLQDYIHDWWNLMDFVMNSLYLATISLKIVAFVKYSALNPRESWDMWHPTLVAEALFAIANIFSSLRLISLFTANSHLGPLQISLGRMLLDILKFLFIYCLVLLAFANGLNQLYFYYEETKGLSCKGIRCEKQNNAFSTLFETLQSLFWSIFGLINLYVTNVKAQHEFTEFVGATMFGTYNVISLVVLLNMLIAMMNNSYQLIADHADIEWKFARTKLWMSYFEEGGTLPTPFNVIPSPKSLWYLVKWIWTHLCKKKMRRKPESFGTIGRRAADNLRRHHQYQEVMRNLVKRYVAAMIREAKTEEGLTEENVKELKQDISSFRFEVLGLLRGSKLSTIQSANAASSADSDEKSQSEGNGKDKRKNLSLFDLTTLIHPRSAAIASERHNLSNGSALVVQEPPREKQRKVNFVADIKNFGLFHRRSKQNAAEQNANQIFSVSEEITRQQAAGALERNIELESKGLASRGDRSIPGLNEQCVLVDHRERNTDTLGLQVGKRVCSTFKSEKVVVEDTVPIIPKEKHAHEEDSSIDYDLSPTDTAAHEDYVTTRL
# Chain of Short transient receptor potential channel 6 (Mus musculus) (Q61143 whole entry, looked up): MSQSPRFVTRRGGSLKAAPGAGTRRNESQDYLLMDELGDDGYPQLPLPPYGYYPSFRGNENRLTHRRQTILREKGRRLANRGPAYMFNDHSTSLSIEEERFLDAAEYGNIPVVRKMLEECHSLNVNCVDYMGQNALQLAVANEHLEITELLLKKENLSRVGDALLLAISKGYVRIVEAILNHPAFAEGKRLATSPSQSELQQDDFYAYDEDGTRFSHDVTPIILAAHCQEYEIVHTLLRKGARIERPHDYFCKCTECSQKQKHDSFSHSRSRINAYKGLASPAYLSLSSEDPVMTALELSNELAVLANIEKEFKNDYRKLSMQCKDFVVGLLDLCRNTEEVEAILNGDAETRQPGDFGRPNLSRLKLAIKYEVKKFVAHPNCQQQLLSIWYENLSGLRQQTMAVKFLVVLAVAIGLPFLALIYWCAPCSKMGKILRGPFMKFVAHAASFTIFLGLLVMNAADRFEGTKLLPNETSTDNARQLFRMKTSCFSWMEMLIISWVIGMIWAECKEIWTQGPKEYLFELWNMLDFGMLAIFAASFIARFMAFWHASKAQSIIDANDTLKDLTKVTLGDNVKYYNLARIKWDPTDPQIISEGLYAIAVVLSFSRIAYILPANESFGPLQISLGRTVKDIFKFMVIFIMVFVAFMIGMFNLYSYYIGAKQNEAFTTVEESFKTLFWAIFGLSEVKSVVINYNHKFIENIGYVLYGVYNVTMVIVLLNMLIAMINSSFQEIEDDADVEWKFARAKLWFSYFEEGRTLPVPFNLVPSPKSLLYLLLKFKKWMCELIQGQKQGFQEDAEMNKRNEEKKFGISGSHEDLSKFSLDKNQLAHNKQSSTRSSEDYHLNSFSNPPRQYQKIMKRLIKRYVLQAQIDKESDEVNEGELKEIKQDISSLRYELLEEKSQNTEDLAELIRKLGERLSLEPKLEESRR
smiles,measurement,setting,value
C1CCN(c2nc(N3CCCC3)nc(N3CCNCC3)n2)C1,outcome,[1],inactive
same,outcome,[2],inactive
same,outcome,[3],inactive
same,outcome,[4],inactive
same,outcome,[5],inactive
same,outcome,[6],inactive
same,outcome,[7],inactive
same,outcome,[8],inactive
same,outcome,[9],inactive
same,outcome,[10],inactive
same,outcome,[11],inactive
same,outcome,[12],inactive
same,outcome,[13],inactive
same,potentiation,[14],18.4% (active)
same,outcome,[15],inactive
same,outcome,[16],inactive
CCCCCCn1c(N2CCN(c3ccccc3)CC2)nc2c1c(=O)n(C)c(=O)n2C,outcome,[1],inactive
same,outcome,[2],inactive
same,potentiation,[3],9% (active)
same,potentiation,[4],117% (active)
same,outcome,[5],inactive
same,outcome,[6],inactive
same,outcome,[7],inactive
same,outcome,[8],inactive
same,outcome,[9],inactive
same,outcome,[10],inactive
same,outcome,[11],inactive
same,outcome,[12],inactive
same,outcome,[13],inactive
same,potentiation,[14],81% (active)
same,outcome,[15],inactive
same,outcome,[16],inactive
CCOc1ccc(-n2c(SCC(=O)O)nc3sc4c(c3c2=O)CCCC4)cc1,outcome,[1],inactive
same,outcome,[2],inactive
same,outcome,[3],inactive
same,outcome,[4],inactive
same,outcome,[5],inactive
same,outcome,[6],inactive
same,outcome,[7],inactive
same,outcome,[8],inactive
same,outcome,[9],inactive
same,outcome,[10],inactive
same,outcome,[11],inactive
same,outcome,[12],inactive
same,outcome,[13],inactive
same,potentiation,[14],16.4% (active)
same,outcome,[15],inactive
same,outcome,[16],inactive
Cc1ccc(Cn2c(=N)c(C(=O)NC3CCCC3)cc3c(=O)n4ccccc4nc32)cc1,activation,[1],206% (active)
same,outcome,[2],inactive
same,potentiation,[3],8% (active)
same,outcome,[4],inactive
same,outcome,[5],inactive
same,outcome,[6],inactive
same,outcome,[7],inactive
same,outcome,[8],inactive
same,outcome,[9],inactive
same,outcome,[10],inactive
same,outcome,[11],inactive
same,outcome,[12],inactive
same,outcome,[13],inactive
same,potentiation,[14],41.6% (active)
same,outcome,[15],inactive
same,outcome,[16],inactive
Cc1cccc(Cc2c(C)nc3c(C(=O)NCc4ccco4)cnn3c2C)c1,outcome,[1],inactive
same,outcome,[2],inactive
same,outcome,[3],inactive
same,outcome,[4],inactive
same,outcome,[5],inactive
same,outcome,[6],inactive
same,outcome,[7],inactive
same,outcome,[8],inactive
same,outcome,[9],inactive
same,outcome,[10],inactive
same,outcome,[11],inactive
same,outcome,[12],inactive
same,outcome,[13],inactive
same,potentiation,[14],58.9% (active)
same,outcome,[15],inactive
same,outcome,[16],inactive
O=C(CCN1CCN(Cc2ccccc2)CC1)Nc1ccc(OCc2ccccc2)cc1,outcome,[1],inactive
same,outcome,[2],inactive
same,outcome,[3],inactive
same,potentiation,[4],12% (active)
same,outcome,[5],inactive
same,outcome,[6],inactive
same,outcome,[7],inactive
same,outcome,[8],inactive
same,outcome,[9],inactive
same,outcome,[10],inactive
same,outcome,[11],inactive
same,outcome,[12],inactive
same,outcome,[13],inactive
same,potentiation,[14],25.1% (active)
same,outcome,[15],inactive
same,outcome,[16],inactive
Cc1ccc(/C=N/NC(=O)NC2CCCCC2)o1,outcome,[1],inactive
same,outcome,[2],inactive
same,potentiation,[3],10% (active)
same,potentiation,[4],54% (active)
same,outcome,[5],inactive
same,outcome,[6],inactive
same,outcome,[7],inactive
same,outcome,[8],inactive
same,outcome,[9],inactive
same,outcome,[10],inactive
same,outcome,[11],inactive
same,outcome,[12],inactive
same,outcome,[13],inactive
same,potentiation,[14],69.9% (active)
same,outcome,[15],inactive
same,outcome,[16],inactive
Cc1ccc(-c2nnc(N3CCC(C)CC3)c3ccccc23)cc1C,outcome,[1],inactive
same,outcome,[2],inactive
same,potentiation,[3],7% (active)
same,potentiation,[4],127% (active)
same,outcome,[5],inactive
same,outcome,[6],inactive
same,outcome,[7],inactive
same,outcome,[8],inactive
same,outcome,[9],inactive
same,outcome,[10],inactive
same,outcome,[11],inactive
same,outcome,[12],inactive
same,outcome,[13],inactive
same,potentiation,[14],60.2% (active)
same,outcome,[15],inactive
same,outcome,[16],inactive
Cc1cc(OCC(=O)N(C(C)C)C(C)C)cc(C)c1Br,outcome,[1],inactive
same,outcome,[2],inactive
same,outcome,[3],inactive
same,potentiation,[4],22% (active)
same,outcome,[5],inactive
same,outcome,[6],inactive
same,outcome,[7],inactive
same,outcome,[8],inactive
same,outcome,[9],inactive
same,outcome,[10],inactive
same,outcome,[11],inactive
same,outcome,[12],inactive
same,outcome,[13],inactive
same,potentiation,[14],31.9% (active)
same,outcome,[15],inactive
same,outcome,[16],inactive
Cc1onc(-c2ccccc2)c1C(=O)NNC(=S)NC(=O)c1ccc2c(c1)OCO2,activation,[1],55% (active)
same,outcome,[2],inactive
same,outcome,[3],inactive
same,outcome,[4],inactive
same,outcome,[5],inactive
same,outcome,[6],inactive
same,outcome,[17],inactive
same,outcome,[8],inactive
same,outcome,[9],inactive
same,outcome,[10],inactive
same,outcome,[11],inactive
same,activation,[12],56.5% (active)
same,outcome,[13],inactive
same,outcome,[14],inactive
same,outcome,[15],inactive
same,outcome,[16],inactive
c1ccc(-c2nc(N3CCNCC3)nc3ccccc23)cc1,outcome,[1],inactive
same,outcome,[2],inactive
same,potentiation,[3],19% (active)
same,outcome,[4],inactive
same,outcome,[5],inactive
same,outcome,[6],inactive
same,outcome,[7],inactive
same,outcome,[8],inactive
same,outcome,[9],inactive
same,outcome,[10],inactive
same,outcome,[11],inactive
same,outcome,[12],inactive
same,outcome,[13],inactive
same,outcome,[14],inactive
same,outcome,[15],inactive
same,outcome,[16],inactive
CC1=C(C(=O)NCc2ccccc2)C(c2cc(Br)cc(Br)c2OC(C)C)NC(=O)N1 (stereo not given),outcome,[1],inactive
same,outcome,[2],inactive
same,outcome,[3],inactive
same,potentiation,[4],28% (active)
same,outcome,[5],inactive
same,outcome,[6],inactive
same,outcome,[7],inactive
same,outcome,[8],inactive
same,outcome,[9],inactive
same,outcome,[10],inactive
same,outcome,[11],inactive
same,outcome,[12],inactive
same,outcome,[13],inactive
same,potentiation,[14],11.7% (active)
same,outcome,[15],inactive
same,outcome,[16],inactive
CN(C)CCNc1ccc(Cl)cc1[N+](=O)[O-],outcome,[1],inactive
same,outcome,[2],inactive
same,outcome,[3],inactive
same,outcome,[4],inactive
same,outcome,[5],inactive
same,outcome,[6],inactive
same,outcome,[7],inactive
same,outcome,[8],inactive
same,outcome,[9],inactive
same,outcome,[10],inactive
same,outcome,[11],inactive
same,outcome,[12],inactive
same,outcome,[13],inactive
same,potentiation,[14],8.91% (active)
same,outcome,[15],inactive
same,outcome,[16],inactive
Cc1ccc(Cl)cc1N1CCN(C(=O)c2cccc3c(=O)c(C)c(-c4ccccc4)oc23)CC1,outcome,[1],inactive
same,outcome,[2],inactive
same,outcome,[3],inactive
same,outcome,[4],inactive
same,outcome,[5],inactive
same,outcome,[6],inactive
same,outcome,[7],inactive
same,outcome,[8],inactive
same,outcome,[9],inactive
same,outcome,[10],inactive
same,outcome,[11],inactive
same,outcome,[12],inactive
same,outcome,[13],inactive
same,potentiation,[14],21.8% (active)
same,outcome,[15],inactive
same,outcome,[16],inactive
Cc1cc(-c2ccc(C)c(S(=O)(=O)N3CCN(C(=O)c4ccco4)CC3)c2)on1,outcome,[1],inactive
same,outcome,[2],inactive
same,outcome,[3],inactive
same,potentiation,[4],46% (active)
same,outcome,[5],inactive
same,outcome,[6],inactive
same,outcome,[7],inactive
same,outcome,[8],inactive
same,outcome,[9],inactive
same,outcome,[10],inactive
same,outcome,[11],inactive
same,outcome,[12],inactive
same,outcome,[13],inactive
same,potentiation,[14],54.2% (active)
same,outcome,[15],inactive
same,outcome,[16],inactive
